{"source": "PubChem BioAssay (NCATS)", "note": "Records with an inconclusive call do not appear. Activity calls are given as the source filed them. Calls come from the whole dose curve; as a rule, active = well fitted cell-killing curve with a large enough effect in the repeat runs; inconclusive = weak or mixed curves, or effect the other way; inactive = flat fitted curve, though single readings scatter.", "data": [{"assay": "qHTS assay for small molecule antagonists of the retinoid-related orphan receptor gamma (ROR-gamma) signaling pathway - cell viability counter screen (AID 720652);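 note: compound exposure lasted 16 hr before ATP read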; note: potency is the fitted concentration of half-maximal effect; for activity change, negative = cytotoxicity: % is set by controls: 0 for no effect and ±100 for the full control effect", "details": "RORgamma reporter cell line viability counter screen; series mostly up to 92.2 µM; activity change, negative = cytotoxicity: at the top concentration", "excerpt": "National Center for Advancing Translational Sciences [NCATS]\nNIH Chemical Genomics Center [NCGC]\nNational Institutes of Environmental Health Sciences [NIEHS]\nNational Toxicology Program [NTP]\nNuclear steroid hormone receptors are involved in many biological processes including inflammatory responses, cell proliferation, and apoptosis. Environmental factors or compounds disrupting these nuclear receptor pathways and gene expression may promote susceptibility to immunotoxicants and autoimmune diseases. One important group of these expression factors are the retinoid-related orphan receptors. To assess compounds that may interfere with the retinoid-related orphan receptor gamma (ROR-gamma) transcription factor, a cell-based luciferase assay was used.\nThe CHO cell-based assay utilizes a TET-inducible ROR expression factor and ROR response element-LUC reporter gene. Reporter activity was induced using doxycycline and measured after 16hr incubation. Luminescence was read using Viewlux (PerkinElmer), where a decrease in reporter activity would show a decrease in luminescence. The cytotoxicity of the compounds against ROR response-Luc reporter gene cell line was quantified by measuring the intracellular ATP content.\n1,000 cells in 4 uL/well were dispensed into white wall/solid bottom 1536-well plates using a Multidrop Combi (Thermo Scientific) dispenser. Following incubation at 37 C and 5% CO2 for 5 hr, 23 nL compound or DMSO vehicle were transferred by a pin tool, then the plates were treated with 1 ul doxycycline to induce reporter gene activity. After 16 hr incubation at 37 C and 5% CO2, 5 uL/well of CellTiter-Glo reagent (Promega) was then added to each plate using a Flying Reagent Dispenser and incubated at room temperature for 30 min. The luminescence intensity was quantified on a ViewLux plate reader (PerkinElmer).", "values": [{"compound": "C(CCOCC1CO1)COCC1CO1", "note": "(stereo not given)", "activity change, negative = cytotoxicity": "13.2% (inactive)"}, {"compound": "c1ccc(C2CO2)cc1", "note": "(stereo not given)", "activity change, negative = cytotoxicity": "1.79% (inactive)"}, {"compound": "Nc1cccc2ccccc12", "activity change, negative = cytotoxicity": "-18.8% (inactive)"}, {"compound": "ClCCBr", "activity change, negative = cytotoxicity": "-6.52% (inactive)"}, {"compound": "ClCC(Cl)Cl", "activity change, negative = cytotoxicity": "-7.93% (inactive)"}, {"compound": "Cc1cccc(N)c1C", "activity change, negative = cytotoxicity": "7.42% (inactive)"}, {"compound": "CN(C)N=O", "activity change, negative = cytotoxicity": "0.0952% (inactive)"}, {"compound": "Clc1ccccc1", "activity change, negative = cytotoxicity": "-8.59% (inactive)"}, {"compound": "O=[N+]([O-])c1cccc(O)c1", "activity change, negative = cytotoxicity": "9.97% (inactive)"}, {"compound": "Oc1cc(Cl)ccc1Cl", "activity change, negative = cytotoxicity": "5.72% (inactive)"}, {"compound": "BrCC(Br)C1CCC(Br)C(Br)C1", "note": "(stereo not given)", "activity change, negative = cytotoxicity": "-9.91% (inactive)"}, {"compound": "BrCCc1ccccc1", "activity change, negative = cytotoxicity": "-0.695% (inactive)"}, {"compound": "ClCC(Cl)CCl", "activity change, negative = cytotoxicity": "-9.88% (inactive)"}, {"compound": "Nn1cnnc1", "activity change, negative = cytotoxicity": "17.6% (inactive)"}, {"compound": "O=C(O)C(Cl)(Cl)Br", "activity change, negative = cytotoxicity": "12.7% (inactive)"}, {"compound": "C/C=C/CC#N", "activity change, negative = cytotoxicity": "8.55% (inactive)"}, {"compound": "CN(C)c1ccccc1", "activity change, negative = cytotoxicity": "1.13% (inactive)"}, {"compound": "O=[N+]([O-])c1ccc2c3c(cccc13)CC2", "activity change, negative = cytotoxicity": "3.74% (inactive)"}, {"compound": "CCOC(=O)CBr", "activity change, negative = cytotoxicity": "-1.06% (inactive)"}, {"compound": "ClP(Cl)(Cl)(Cl)Cl", "activity change, negative = cytotoxicity": "-4.45% (inactive)"}, {"compound": "ClCCCCl", "activity change, negative = cytotoxicity": "8.17% (inactive)"}, {"compound": "CCCBr", "activity change, negative = cytotoxicity": "-5.92% (inactive)"}, {"compound": "Nc1c(Cl)cc([N+](=O)[O-])cc1Cl", "activity change, negative = cytotoxicity": "-6.44% (inactive)"}, {"compound": "CCCCOC(=O)c1ccccc1N", "activity change, negative = cytotoxicity": "-0.316% (inactive)"}, {"compound": "O=[N+]([O-])/C=C/c1ccccc1", "Potency": "37.6 µM (active)"}, {"compound": "Nc1ccc2ccccc2c1", "activity change, negative = cytotoxicity": "-7.91% (inactive)"}, {"compound": "Nc1ccc([N+](=O)[O-])cc1[N+](=O)[O-]", "activity change, negative = cytotoxicity": "-23% (inactive)"}, {"compound": "COC(=O)c1ccccc1N", "activity change, negative = cytotoxicity": "-5.69% (inactive)"}, {"compound": "CCOP(=S)(OCC)SCCSCC", "activity change, negative = cytotoxicity": "-13.5% (inactive)"}, {"compound": "S=c1[nH]c2ccccc2[nH]1", "activity change, negative = cytotoxicity": "-8.54% (inactive)"}, {"compound": "CC(C)(C)C(O)(CCc1ccc(Cl)cc1)Cn1cncn1", "note": "(stereo not given)", "activity change, negative = cytotoxicity": "-16.1% (inactive)"}, {"compound": "Cc1ccc(N)cc1N", "activity change, negative = cytotoxicity": "-8.79% (inactive)"}, {"compound": "Clc1ccc(C(Cl)(Cl)Cl)cc1Cl", "activity change, negative = cytotoxicity": "-2.97% (inactive)"}, {"compound": "OCCOCCO", "activity change, negative = cytotoxicity": "-10.7% (inactive)"}, {"compound": "c1ccc2c(c1)CCNC2", "activity change, negative = cytotoxicity": "10.3% (inactive)"}, {"compound": "Cc1ccccc1[N+](=O)[O-]", "activity change, negative = cytotoxicity": "1.58% (inactive)"}, {"compound": "C=C(Cl)CCl", "activity change, negative = cytotoxicity": "4.42% (inactive)"}, {"compound": "ClC(Cl)C(Cl)Cl", "activity change, negative = cytotoxicity": "2.39% (inactive)"}, {"compound": "N#CC(O)c1ccccc1", "note": "(stereo not given)", "activity change, negative = cytotoxicity": "2.73% (inactive)"}, {"compound": "CC(C)(COCC1CO1)COCC1CO1", "note": "(stereo not given)", "activity change, negative = cytotoxicity": "10.6% (inactive)"}]}]}
